GDH-TPI counter-1 = GDH-TPI coupling enzyme inhibitors, primary screen, artefact control for M. tuberculosis FBA inhibitor project, biochemical, absorbance, full deck | GDH-TPI coupled enzyme counterscreen, NADH absorbance | inhibition, % at 4.8 µM | 360,000 tested, 1.2% active | AID 588335, 2011; in the data active means inhibition above about 30%;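 further: 0% = DMSO wells and 100% = wells lacking the enzyme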
3CLpro inhibitor = SARS-CoV 3CLpro protease inhibitors, primary screen, biochemical, quenched FRET; Replicase polyprotein 1ab (Severe acute respiratory syndrome coronavirus), P0C6X7; recombinant SARS-CoV 3CLpro, quenched FRET peptide cleavage; inhibition, % at 6 µM; 290,000 tested, 0.14% active; AID 1706, 2009; in the data active means inhibition above about 12%
Mtb FBA inh = Mtb FBA enzyme inhibitors, primary screen, biochemical, fluorescence, strain H37Rv; Fructose-bisphosphate aldolase (Mycobacterium tuberculosis (strain ATCC 25618 / H37Rv)), …; purified M. tuberculosis FBA, fluorescence read-out; inhibition, % at 1 µM; 360,000 tested, 2.3% active; AID 588726, 2011;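 further: 0% = vehicle and 100% = reference inhibitor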
Target sequence (P9WQA3 whole entry, looked up): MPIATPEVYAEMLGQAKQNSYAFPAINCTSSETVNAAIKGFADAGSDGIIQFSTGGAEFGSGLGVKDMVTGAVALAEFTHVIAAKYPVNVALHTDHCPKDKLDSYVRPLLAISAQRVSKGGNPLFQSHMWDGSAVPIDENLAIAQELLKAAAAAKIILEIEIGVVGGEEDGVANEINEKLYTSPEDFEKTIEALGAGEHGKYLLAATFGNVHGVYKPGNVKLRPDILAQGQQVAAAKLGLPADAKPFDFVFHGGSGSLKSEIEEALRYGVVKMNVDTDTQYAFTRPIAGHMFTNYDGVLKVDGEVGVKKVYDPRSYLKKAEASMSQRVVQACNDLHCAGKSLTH
FadD28 binding = inhibitors of FadD28 bisubstrate probe binding, primary screen, biochemical, fluorescence polarization, single point | Mycobacterium tuberculosis FadD28 fatty-acid-AMP ligase | 360,000 tested, 0.22% active | inhibition, % at 12.5 µM; in the data active means inhibition above about 8.5%, passing the limit was not always enough
BioA inh = M. tuberculosis BioA enzyme inhibitors, primary screen, biochemical, plate reader, single point, HTS | 7,8-diaminopelargonic acid synthase BioA (Mycobacterium tuberculosis) | purified M. tuberculosis BioA enzyme | inhibition, % at 9.99 µM | 360,000 tested, 0.096% active | AID 602481, 2012; in the data active means inhibition above about 40%
Mtb FBA confirm = M. tuberculosis aldolase blockers, biochemical, fluorescence, strain H37Rv, confirmation; purified M. tuberculosis FBA, fluorescence read-out; inhibition, % at 1 µM; AID 651616, 2012; shares compounds with Mtb FBA inh; 5,600 tested, 78% active;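 further: 0% = vehicle wells and 100% = reference inhibitor wells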
GDH-TPI counter-2 = GDH-TPI coupling enzyme inhibitors, artefact control for M. tuberculosis FBA inhibitor project, biochemical, fluorescence, high throughput; 5,600 tested, 81% active; shares compounds with Mtb FBA inh; GDH-TPI coupled enzyme counterscreen; AID 652141, 2013; inhibition, % at 1 µM; in the data active means inhibition above about 10%
The depositor's hits bear a star; x = not tested or not shown; + = active, no number. Compounds with a hit are over-represented: about 3.1% of the library has one in this group of screens. Unless noted, no stated cut-off is given here; in the data, active means inhibition above about 27%; inactive means the rest.

SMILES	GDH-TPI counter-1	3CLpro inhibitor	Mtb FBA inh	FadD28 binding	BioA inh	Mtb FBA confirm	GDH-TPI counter-2
COc1ccccc1NC(=O)N[C@H]1CC[C@@H](CCn2cc(-c3ccccc3OC)nn2)O[C@@H]1CO	x	x	x	x	-2	x	x
CCOC(=O)N1CCC(NC(=O)CCN2C(=O)C3C4C=CC(C4)C3C2=O)CC1 (configuration not stated)	-5	0	84*	-1	-2	+	+
Cn1c(SCC(=O)N2CCOCC2)nc2sc3c(c2c1=O)CCCC3	5	3	0	-1	5	x	x
O=C(NCc1ccco1)c1nn2c(C(F)(F)F)cc(-c3cccs3)nc2c1Cl	19	6	0	-2	0	x	x
COc1ccc(CCNCc2ccc(F)cc2)cc1OC	2	0	2	0	2	x	x
O=S(=O)(Nc1nc2ccccc2nc1N1CCc2ccccc2C1)c1ccc(Cl)cc1	32*	6	66*	-2	8	+	+
N=c1c(S(=O)(=O)c2ccccc2)cc2c(=O)n3ccccc3nc2n1CCCN1CCOCC1	10	3	52*	-3	0	48*	38*
COc1cccc(-c2ccc3c(c2)O[C@H](CN(C)C(=O)C2CC2)[C@H](C)CN([C@@H](C)CO)S3(=O)=O)c1	x	x	x	x	1	x	x
CCCCCCC(=O)Nc1c2c(nc3ccccc13)N(C)CC2	6	3	48*	-1	0	94*	100*
CCc1c(C)nc2ncnn2c1N1CCCC(C(=O)Nc2cc(F)ccc2C)C1 (configuration not stated)	16	-3	28*	0	11	8	0
CN(C)c1nc(-c2ccc([N+](=O)[O-])cc2)cs1	12	2	34*	-1	0	194*	142*
COc1ccc(NC(=O)N(C)C[C@@H]2Oc3ccc(NS(=O)(=O)c4ccc(OC)cc4)cc3CC(=O)N([C@H](C)CO)C[C@@H]2C)cc1	x	x	x	x	0	x	x
CCn1c(C)nc2cc(C(=O)N/N=C(\C)c3ccc(N4CCOCC4)cc3)ccc21	17	2	-3	1	x	x	x
Nc1cc(Cl)ccc1C(=O)OCC(=O)NC(=O)NCc1ccccc1	4	2	30*	0	-3	63*	49*
Cc1ccc2nc3[nH]c(=O)[nH]c(=O)c3c(N)c2c1	6	x	105*	-3	1	-9	-5
C/C=C/c1ccc2c(c1)O[C@@H](CN(C)C(=O)CN(C)C)[C@@H](C)CN([C@@H](C)CO)S2(=O)=O	x	x	x	x	2	x	x
C[C@@H](NC(=O)C[C@@H]1C[C@@H]2c3cc(NC(=O)C4CCC4)ccc3O[C@@H]2[C@H](CO)O1)c1ccccc1	x	x	x	x	-2	x	x
O=C(O)c1ccccc1NC(=O)N1CCOCC1	3	6	32*	0	x	112*	90*
CC(C)NC(=O)c1cc2c(=O)n3ccccc3nc2s1	-12	-2	-3	1	0	x	x
O=C1CCCC2=C1C(c1ccc(O)c(O)c1)Nc1ccc3ccccc3c12 (configuration not stated)	14	x	2	0	1	x	x
CN(C)CCCNC(=S)NCCNc1nc2cc3c(cc2cc1C#N)OCO3	7	2	70*	-2	x	65*	47*
COc1ccc(C=C2C(=O)NC(=S)NC2=O)cc1OC	14	x	-4	-1	1	x	x
N#C/C(=C(/O)CCCl)c1ccccn1	5	4	59*	-1	-3	87*	55*
Cc1cccn2c(=O)c3cc(C(=O)NC4CCCCC4)c(=N)n(CCN4CCOCC4)c3nc12	1	-4	67*	-1	x	43*	41*
CCC(=O)N[C@H]1C=C[C@@H](CC(=O)OC)O[C@@H]1CO	x	x	x	x	1	x	x
SMILES	GDH-TPI counter-1	3CLpro inhibitor	Mtb FBA inh	FadD28 binding	BioA inh	Mtb FBA confirm	GDH-TPI counter-2
CO[C@H]1CN(C)C(=O)c2ccc(NC(C)=O)cc2OC[C@H](C)N(Cc2cc(F)ccc2F)C[C@@H]1C	x	x	x	x	0	x	x
CC1(C)Cc2c(c(-c3ccco3)nc3sc4c(NCCN5CCOCC5)ncnc4c23)CO1	35*	-1	27*	-5	x	5	-1
COc1ccccc1NC(=O)NNC(=O)c1ccc2ccccc2c1	0	-1	-2	-1	0	x	x
C[C@H](CO)N1C[C@H](C)[C@@H](CN(C)S(=O)(=O)c2cccs2)Oc2ccc(NS(=O)(=O)c3ccc(F)cc3)cc2CC1=O	x	x	x	x	-3	x	x
CCOC(=O)N1CCN(C(=O)c2cc3c(=O)n4ccccc4nc3s2)CC1	13	-4	49*	0	0	67*	58*
C=CCc1c(C)nc2cc(-c3ccc(C)cc3)[nH]n2c1=O	-1	1	27*	2	-1	+	+
C[C@H]1CN([C@@H](C)CO)C(=O)Cc2cc(NC(=O)C3CC3)ccc2O[C@H]1CN(C)Cc1ccc(C(=O)Nc2ccccc2N)cc1	x	x	x	x	0	x	x
O=C(Oc1ccc2c(-c3ccccc3)cc(=O)oc2c1)c1cccs1	12	1	-1	-2	x	x	x
Cc1ccnc(N/C=C(/NC(=O)c2ccccc2)C(=O)NN)n1	16	-2	2	1	-2	x	x
C[C@@H]1CN([C@H](C)CO)C(=O)c2cccc(NS(=O)(=O)c3cccs3)c2O[C@@H]1CN(C)S(=O)(=O)c1ccccc1	x	x	x	x	0	x	x
COc1ccc(NC(=O)N(C)C[C@H]2Oc3ccc(NS(=O)(=O)c4cn(C)cn4)cc3C(=O)N([C@@H](C)CO)C[C@@H]2C)cc1	x	x	x	x	1	x	x
CCCNC(=O)Nc1ccc2c(c1)OC[C@@H](C)N(C(=O)C1CCCCC1)C[C@H](C)[C@@H](OC)CN(C)C2=O	x	x	x	x	-2	x	x
CCOC(=O)N1CCC(NC(=O)c2ccc3c(c2)N(Cc2ccc(C)cc2)CCS3)CC1	-3	-4	19	-1	-2	x	x
Cc1ccc(NC(=O)Cn2c(=O)c(C)nc3ccccc32)cc1	-2	2	2	-4	x	x	x

Screens (PubChem BioAssay)
